Measurements published in ChEMBL document CHEMBL4296182, “CO-ADD screening of NIH NCI Diversity Set V”.

test system: Staphylococcus aureus; assay: Antibacterial activity against Staphylococcus aureus MRSA ATCC 43300 (CO-ADD:GP_020); MIC in CAMBH media using NBS plates, by Resazurin F(560/590); type: functional; settings: Concentration 20 uM, ASSAY_TEST Inhibition of Bacterial Growth, detection method Resazurin, Fluorescence (ex560/em590), MEDIA CAMHB, plate type 384well, CORNING #3640, time 18 hr

Structure (SMILES)	Inhibition [%]
COc1cc(/N=N/c2ccccc2C(=O)O)ccc1O	46.16
Cc1ccc(/N=N/c2c(O)c3ccccc3[nH]c2=O)c(S(=O)(=O)N(C)C)c1	12.78
C=C1S/C(=N\c2c(C)cccc2Cl)N(C(=O)c2sc3ccccc3c2Cl)C12CCCCC2	4.2
NC(=N\c1ccc(N)cc1)/C(N)=N/c1ccc(N)cc1	-1.65
CCOC(=O)c1[nH]c(CO)c(C(=O)OCC)c1C	12.97
CCC12CCCN3CCc4c(n(c5ccccc45)C(O)(C(=O)OC)C1)C32 (stereo unspecified)	7.39
CC(C)C(=O)Nc1cccnc1	-3.96
O=C(c1ccccc1)c1ccc(Sc2ccc([N+](=O)[O-])cc2)cc1	11.06
COc1ccccc1/C=C(\C#N)C(=O)O	12.51
COc1ccc2c(n1)Sc1nc3ccccc3nc1N2	9.7
CCOC(=O)Nc1csnn1	13.65
CC1(C)CC2(C)OC2C2(C1)N=N/C(=N/c1ccccc1)O2 (stereo unspecified)	27.69
CC1=CC(=O)CC(C)(C)C1(O)/C=C/C(C)=C/C(=O)O (stereo unspecified)	-9.32
CCN(CC)CCN1C(=O)c2cccc3cc(N)cc(c23)C1=O	-0.77
CCCn1cnc2c(S)nc(N)nc21	0.53
CN(C)S(=O)(=O)c1ccccc1N=C=S	19.33
O=c1ccn2c(n1)SC(c1ccccc1)C2 (stereo unspecified)	9.54
COc1cccc2nc3cc(C)c(C)cc3nc12	20.84
COC(=O)Cc1[nH]c(Cl)nc1C(N)=O	-16.49

Structure (SMILES)	Inhibition [%]
COc1cc(/C=N/N=c2\[nH]c3c(=O)n(C)c(=O)n(C)c3[nH]2)ccc1O	15.24
CCCCSc1[nH]cnc2nncc1-2	-2.6
Nc1ccc(/C=C/c2ccc3ncccc3c2)cc1	-2.75
Cc1cc2c3ccccc3ncn2n1	14.33
CCOC(=O)c1cnc(SCC)nc1O	11.19
Cc1cccc2cc3cccc(C)c3nc12	-5.52
COC(=O)C1(C(=O)OC)C2C(=O)C3C(C21)C3(C(=O)OC(C)(C)C)C(=O)OC(C)(C)C (stereo unspecified)	5.34
Nc1c(Cl)ncnc1NCCO	-0.51
O=C(Nc1cccc(Cl)c1)Nn1cnnc1	17.05
Cc1ccc(S(=O)(=O)N(C)C)cc1[N+](=O)[O-]	-7.75
COc1ccc2[nH]c(-c3ccccc3)cc2c1	9.9
S=C1SCN(CCc2ccccc2)CN1CCc1ccccc1	-3.89
CSc1c(N(C)C)c(=O)c1=S	-5.31
C#CC(C)OCC1CNC(=S)O1 (stereo unspecified)	8.34
CCC(C)NC(=O)c1cccc(C)c1 (stereo unspecified)	27.07
[O-][n+]1ccc(CC(O)(C(F)(F)F)C(F)(F)F)cc1	-9.72
N#Cc1cnn(-c2cccc(Cl)c2)c1-n1cccc1	7.59
O=C(O)c1cc2cc(OCc3ccccc3)ccc2[nH]1	6.76
c1ccc2c(c1)nnn2-c1ccncc1	-3.68

test system: Acinetobacter baumannii; assay: Antibacterial activity against Acinetobacter baumannii ATCC 19606 (CO-ADD:GN_034); MIC in CAMBH media using NBS plates, by Resazurin F(560/590); type: functional; settings: Concentration 20 uM, ASSAY_TEST Inhibition of Bacterial Growth, detection method Resazurin, Fluorescence (ex560/em590), MEDIA CAMHB, plate type 384well, CORNING #3640, time 18 hr

Structure (SMILES)	Inhibition [%]
COc1cc(/N=N/c2ccccc2C(=O)O)ccc1O	-0.55
Cc1ccc(/N=N/c2c(O)c3ccccc3[nH]c2=O)c(S(=O)(=O)N(C)C)c1	7.24
C=C1S/C(=N\c2c(C)cccc2Cl)N(C(=O)c2sc3ccccc3c2Cl)C12CCCCC2	0.82
NC(=N\c1ccc(N)cc1)/C(N)=N/c1ccc(N)cc1	-17.09
CCOC(=O)c1[nH]c(CO)c(C(=O)OCC)c1C	11.05
CCC12CCCN3CCc4c(n(c5ccccc45)C(O)(C(=O)OC)C1)C32 (stereo unspecified)	9.61
CC(C)C(=O)Nc1cccnc1	-12.43
O=C(c1ccccc1)c1ccc(Sc2ccc([N+](=O)[O-])cc2)cc1	-8.42
COc1ccccc1/C=C(\C#N)C(=O)O	1.75
COc1ccc2c(n1)Sc1nc3ccccc3nc1N2	-15.29
CCOC(=O)Nc1csnn1	-5.72
CC1(C)CC2(C)OC2C2(C1)N=N/C(=N/c1ccccc1)O2 (stereo unspecified)	-0.3
CC1=CC(=O)CC(C)(C)C1(O)/C=C/C(C)=C/C(=O)O (stereo unspecified)	-14.23
CCN(CC)CCN1C(=O)c2cccc3cc(N)cc(c23)C1=O	7.97
CCCn1cnc2c(S)nc(N)nc21	-16.82
CN(C)S(=O)(=O)c1ccccc1N=C=S	5.01
O=c1ccn2c(n1)SC(c1ccccc1)C2 (stereo unspecified)	7.52
COc1cccc2nc3cc(C)c(C)cc3nc12	3.71
COC(=O)Cc1[nH]c(Cl)nc1C(N)=O	-11.06

Structure (SMILES)	Inhibition [%]
COc1cc(/C=N/N=c2\[nH]c3c(=O)n(C)c(=O)n(C)c3[nH]2)ccc1O	-6.89
CCCCSc1[nH]cnc2nncc1-2	-0.75
Nc1ccc(/C=C/c2ccc3ncccc3c2)cc1	-9.02
Cc1cc2c3ccccc3ncn2n1	-9.67
CCOC(=O)c1cnc(SCC)nc1O	-12.25
Cc1cccc2cc3cccc(C)c3nc12	-11.71
COC(=O)C1(C(=O)OC)C2C(=O)C3C(C21)C3(C(=O)OC(C)(C)C)C(=O)OC(C)(C)C (stereo unspecified)	-10.49
Nc1c(Cl)ncnc1NCCO	-7.14
O=C(Nc1cccc(Cl)c1)Nn1cnnc1	8.62
Cc1ccc(S(=O)(=O)N(C)C)cc1[N+](=O)[O-]	-5.08
COc1ccc2[nH]c(-c3ccccc3)cc2c1	3.58
S=C1SCN(CCc2ccccc2)CN1CCc1ccccc1	1.92
CSc1c(N(C)C)c(=O)c1=S	-13.14
C#CC(C)OCC1CNC(=S)O1 (stereo unspecified)	0.13
CCC(C)NC(=O)c1cccc(C)c1 (stereo unspecified)	-10.03
[O-][n+]1ccc(CC(O)(C(F)(F)F)C(F)(F)F)cc1	-5.31
N#Cc1cnn(-c2cccc(Cl)c2)c1-n1cccc1	-21.29
O=C(O)c1cc2cc(OCc3ccccc3)ccc2[nH]1	10.19
c1ccc2c(c1)nnn2-c1ccncc1	-2.01
